Assay results as given in PubChem BioAssay (EPA / NIEHS).
Active and inactive are the calls of the source. The calls were made as follows: active = hit-call score of the fitted dose curve at least 0.9, where 1 is the maximum; inactive = score below 0.9.

Experiments:
Conditions in all cases: mRNA level, 48 h; actives raise or lower the signal
[1] = read-out: DNA damage-inducible transcript 3 (DDIT3), DDIT3 (gene 1649); assay: LTEA_HepaRG_DDIT3: Life Technologies and Expression Analysis (LTEA) Assay for DNA damage-inducible transcript 3 (DDIT3) using HepaRG (AID 2283488)
Outline: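 HepaRG plated 48 h, switched to serum-free induction medium, dosed 48 h (100 uM top, half-log, 8 pts, 0.5% DMSO, n=2); RNA isolated; DDIT3 by qRT-PCR; bidirectional curve fit vs DMSO.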

[2] = read-out: Pro-epidermal growth factor (Homo sapiens) (UniProt P01133); assay: LTEA_HepaRG_EGF: Life Technologies and Expression Analysis (LTEA) Assay for Epidermal growth factor (EGF) using HepaRG (AID 2283489)
Outline: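 EGF transcript measured by Fluidigm TaqMan qRT-PCR with three housekeeping genes for normalization, 48 h after dosing HepaRG cultures in duplicate (top 100 uM, half-log steps, 0.5% DMSO vehicle). Gain or loss relative to DMSO fitted.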

[3] = read-out: Early growth response protein 1 (EGR1) transcription factor, EGR1 (gene 1958); assay: LTEA_HepaRG_EGR1: Life Technologies and Expression Analysis (LTEA) Assay for Early growth response protein 1 (EGR1) transcription factor using HepaRG (AID 2283490)
Outline: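 Differentiated human HepaRG cells in serum-free induction medium were exposed in duplicate for 48 h to eight concentrations (top 100 uM, half-log steps) in 0.5% DMSO. EGR1 mRNA was quantified by qRT-PCR, normalized to ACTB, GAPDH and POLR2A, and fitted bidirectionally versus DMSO.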

[4] = read-out: Ezrin (EZR), EZR (gene 7430); assay: LTEA_HepaRG_EZR: Life Technologies and Expression Analysis (LTEA) Assay for Ezrin (EZR) using HepaRG (AID 2283491)
Outline: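 Gain or loss of EZR mRNA is scored relative to 0.5% DMSO in human HepaRG cultures treated 48 h with test chemicals in duplicate, eight half-log concentrations from 100 uM.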

[5] = read-out: Fatty Acid-Binding Protein 1 (FABP1), FABP1 (gene 2168); assay: LTEA_HepaRG_FABP1: Life Technologies and Expression Analysis (LTEA) Assay for Fatty Acid-Binding Protein 1 (FABP1) using HepaRG (AID 2283494)
Outline: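 Differentiated human HepaRG cells were exposed in duplicate for 48 h in serum-free induction medium to 8-point half-log concentration series topping at 100 uM in 0.5% DMSO. FABP1 mRNA measured by TaqMan qRT-PCR, normalized to ACTB/GAPDH/POLR2A; bidirectional fit versus DMSO.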

[6] = read-out: Glutathione S-Transferase (GSTA2), GSTA2 (gene 2939); assay: LTEA_HepaRG_GSTA2: Life Technologies and Expression Analysis (LTEA) Assay for Glutathione S-Transferase (GSTA2) using HepaRG (AID 2283497)
Outline: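 Human HepaRG cells, plated 48 h, then exposed in serum-free induction medium for 48 h to eight half-log concentrations up to 100 uM in 0.5% DMSO, duplicate. GSTA2 mRNA by qRT-PCR, normalized to ACTB/GAPDH/POLR2A; bidirectional fit versus DMSO.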

[7] = read-out: Glutamate-cysteine ligase catalytic (GCLC), GCLC (gene 2729); assay: LTEA_HepaRG_GCLC: Life Technologies and Expression Analysis (LTEA) Assay for Glutamate-cysteine ligase catalytic (GCLC) using HepaRG (AID 2283498)
Outline: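 Differentiated human HepaRG cells, plated 48 h then switched to serum-free induction medium, were exposed in duplicate for 48 h to 8 half-log concentrations topping at 100 uM in 0.5% DMSO. GCLC mRNA was quantified by qRT-PCR against ACTB, GAPDH and POLR2A.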

[8] = read-out: growth arrest and DNA damage 45 (GADD45G), GADD45G (gene 10912); assay: LTEA_HepaRG_GADD45G: Life Technologies and Expression Analysis (LTEA) Assay for growth arrest and DNA damage 45 (GADD45G) using HepaRG (AID 2283499)
Outline: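 GADD45G transcript level by qRT-PCR (housekeeping-normalized: ACTB, GAPDH, POLR2A) after 48 h chemical treatment of a single HepaRG lot in serum-free induction medium; eight-point half-log series up to 100 uM in 0.5% DMSO, duplicates, up- or down-regulation scored.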

[9] = read-out: Glutamate-cysteine ligase regulatory (GCLM), GCLM (gene 2730); assay: LTEA_HepaRG_GCLM: Life Technologies and Expression Analysis (LTEA) Assay for Glutamate-cysteine ligase regulatory (GCLM) using HepaRG (AID 2283500)
Outline: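 Cells were plated, cultured 48 h, switched to serum-free induction medium, then dosed in duplicate for 48 h at eight half-log concentrations up to 100 uM. RNA was then profiled by qRT-PCR; gain or loss versus DMSO was fitted.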

[10] = read-out: Glutathione S-transferase M3 (GSTM3), GSTM3 (gene 2947); assay: LTEA_HepaRG_GSTM3: Life Technologies and Expression Analysis (LTEA) Assay for Glutathione S-transferase M3 (GSTM3) using HepaRG (AID 2283501)
Outline: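 GSTM3 transcript levels came from Fluidigm TaqMan qRT-PCR normalized to three housekeeping genes, fitted in both directions against DMSO. HepaRG cultures received chemicals for 48 h in serum-free induction medium (0.5% DMSO), 8 half-log concentrations up to 100 uM, duplicate.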

[11] = read-out: Heat shock 70 kDa protein 1 (HSPA1A), gene 3303; assay: LTEA_HepaRG_HSPA1A: Life Technologies and Expression Analysis (LTEA) Assay for Heat shock 70 kDa protein 1 (HSPA1A) using HepaRG (AID 2283502)
Outline: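 Readout is HSPA1A transcript level by microfluidic qRT-PCR, normalized to three housekeeping genes and analysed for gain or loss of signal relative to 0.5% DMSO. Human HepaRG cultures received test chemicals for 48 h at up to 100 uM.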

[12] = read-out: Hypoxia-inducible factor 1-alpha (Homo sapiens) (UniProt Q16665); assay: LTEA_HepaRG_HIF1A: Life Technologies and Expression Analysis (LTEA) Assay for Hypoxia-inducible factor 1 (HIF1A) Trancription factor using HepaRG (AID 2283503)
Outline: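 Differentiated HepaRG cells in serum-free induction medium exposed 48 h, in duplicate, to 8-point half-log series from 100 uM in 0.5% DMSO. HIF1A mRNA measured by TaqMan qRT-PCR, normalized to ACTB/GAPDH/POLR2A, fitted bidirectionally versus DMSO.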

[13] = read-out: 3-Hydroxy-3-Methylglutaryl-CoA Synthase 2 (HMGCS2), HMGCS2 (gene 3158); assay: LTEA_HepaRG_HMGCS2: Life Technologies and Expression Analysis (LTEA) Assay for 3-Hydroxy-3-Methylglutaryl-CoA Synthase 2 (HMGCS2) using HepaRG (AID 2283504)
Outline: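 Readout is HMGCS2 transcript by qRT-PCR, housekeeping-normalised (ACTB/GAPDH/POLR2A) and fitted bidirectionally against 0.5% DMSO. Differentiated HepaRG cells received chemicals 48 h, duplicate wells, eight half-log concentrations topping at 100 uM.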

[14] = read-out: Insulin Like Growth Factor 1 (IGF1), IGF1 (gene 3479); assay: LTEA_HepaRG_IGF1: Life Technologies and Expression Analysis (LTEA) Assay for Insulin Like Growth Factor 1 (IGF1) using HepaRG (AID 2283506)
Outline: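 HepaRG, plated 48 h, then switched to serum-free induction media; test chemical 8-pt half-log from 100 uM (0.5% DMSO), duplicate, 48 h. Lysis in RLT, TaqMan qRT-PCR, norm. ACTB/GAPDH/POLR2A. Bidirectional fit vs DMSO.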

[15] = read-out: Intercellular Adhesion Molecule 1 (ICAM1), ICAM1 (gene 3383); assay: LTEA_HepaRG_ICAM1: Life Technologies and Expression Analysis (LTEA) Assay for Intercellular Adhesion Molecule 1 (ICAM1) using HepaRG (AID 2283507)
Outline: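 ICAM1 transcript levels measured by qRT-PCR, normalized to three housekeeping genes (ACTB, GAPDH, POLR2A), after 48 h chemical exposure of HepaRG cells. Duplicate eight-point half-log series from 100 uM in 0.5% DMSO; gain or loss fitted against vehicle.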

[16] = read-out: Cytochrome P450 3A4 (Homo sapiens) (UniProt P08684); assay: LTEA_HepaRG_CYP3A4: Life Technologies and Expression Analysis (LTEA) Assay for CYP3A4 using HepaRG (AID 2283487)
Outline: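 In a human hepatic line (HepaRG), duplicate wells were treated 48 h with up to 100 uM chemical in half-log dilutions. Endpoint: CYP3A4 mRNA induction or loss relative to 0.5% DMSO vehicle, by qRT-PCR.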

[17] = read-out: CYP3A5 (gene 1577); assay: LTEA_HepaRG_CYP3A5: Life Technologies and Expression Analysis (LTEA) Assay for CYP3A5 using HepaRG (AID 2283493)
Outline: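 HepaRG plated 48 h, switched to serum-free induction medium, chemicals added 48 h (max 100 uM, half-log, 0.5% DMSO). RNA isolated; CYP3A5 by TaqMan qRT-PCR. Gain/loss vs DMSO.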

[18] = read-out: HGF (gene 3082); assay: LTEA_HepaRG_HGF: Life Technologies and Expression Analysis (LTEA) Assay for Hepatocyte Growth Facto (HGF) using HepaRG (AID 2283505)
Outline: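 HGF transcript was quantified by TaqMan qRT-PCR against three housekeeping genes after 48 h treatment of HepaRG cells. Exposure ran in duplicate over eight half-log steps topping at 100 uM in 0.5% DMSO vehicle.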

[19] = read-out: Cytochrome P450 4A22 (Homo sapiens) (UniProt Q5TCH4); assay: LTEA_HepaRG_CYP4A22: Life Technologies and Expression Analysis (LTEA) Assay for Cytochrome P450 4A22 (CYP4A22) using HepaRG (AID 2283495)
Outline: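 Gene expression measured by qRT-PCR against three housekeeping genes (ACTB, GAPDH, POLR2A), with gain or loss fitted relative to 0.5% DMSO vehicle. HepaRG cultures received 48 h chemical treatment, top concentration 100 uM, half-log steps, duplicate wells.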

[20] = read-out: Cytochrome P450 7A1 (Homo sapiens) (UniProt P22680); assay: LTEA_HepaRG_CYP7A1: Life Technologies and Expression Analysis (LTEA) Assay for Cytochrome P450 7A1 (CYP7A1) using HepaRG (AID 2283496)
Outline: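 HepaRG cells plated 48 h, then switched to serum-free induction medium and exposed in duplicate for 48 h to 8-point half-log series from 100 uM in 0.5% DMSO. CYP7A1 mRNA by qRT-PCR (TaqMan), normalized to ACTB/GAPDH/POLR2A; bidirectional fit versus DMSO.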

Measured: AC50

Chain of Cytochrome P450 3A4 (Homo sapiens) (P08684 whole entry, looked up): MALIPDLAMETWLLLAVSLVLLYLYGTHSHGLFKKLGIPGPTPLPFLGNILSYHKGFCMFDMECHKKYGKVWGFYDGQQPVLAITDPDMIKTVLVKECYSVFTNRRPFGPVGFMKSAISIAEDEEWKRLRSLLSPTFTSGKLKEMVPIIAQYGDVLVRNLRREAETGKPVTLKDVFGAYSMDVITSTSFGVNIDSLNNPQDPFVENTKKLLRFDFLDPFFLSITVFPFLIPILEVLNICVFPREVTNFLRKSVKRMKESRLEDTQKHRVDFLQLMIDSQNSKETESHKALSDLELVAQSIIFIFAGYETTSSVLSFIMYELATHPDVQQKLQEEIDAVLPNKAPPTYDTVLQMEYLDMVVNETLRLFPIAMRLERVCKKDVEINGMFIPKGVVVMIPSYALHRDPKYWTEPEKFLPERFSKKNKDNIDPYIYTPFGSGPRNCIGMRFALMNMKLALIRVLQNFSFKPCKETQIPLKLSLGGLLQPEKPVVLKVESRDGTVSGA
Chain of Hypoxia-inducible factor 1-alpha (Homo sapiens) (Q16665 whole entry, looked up): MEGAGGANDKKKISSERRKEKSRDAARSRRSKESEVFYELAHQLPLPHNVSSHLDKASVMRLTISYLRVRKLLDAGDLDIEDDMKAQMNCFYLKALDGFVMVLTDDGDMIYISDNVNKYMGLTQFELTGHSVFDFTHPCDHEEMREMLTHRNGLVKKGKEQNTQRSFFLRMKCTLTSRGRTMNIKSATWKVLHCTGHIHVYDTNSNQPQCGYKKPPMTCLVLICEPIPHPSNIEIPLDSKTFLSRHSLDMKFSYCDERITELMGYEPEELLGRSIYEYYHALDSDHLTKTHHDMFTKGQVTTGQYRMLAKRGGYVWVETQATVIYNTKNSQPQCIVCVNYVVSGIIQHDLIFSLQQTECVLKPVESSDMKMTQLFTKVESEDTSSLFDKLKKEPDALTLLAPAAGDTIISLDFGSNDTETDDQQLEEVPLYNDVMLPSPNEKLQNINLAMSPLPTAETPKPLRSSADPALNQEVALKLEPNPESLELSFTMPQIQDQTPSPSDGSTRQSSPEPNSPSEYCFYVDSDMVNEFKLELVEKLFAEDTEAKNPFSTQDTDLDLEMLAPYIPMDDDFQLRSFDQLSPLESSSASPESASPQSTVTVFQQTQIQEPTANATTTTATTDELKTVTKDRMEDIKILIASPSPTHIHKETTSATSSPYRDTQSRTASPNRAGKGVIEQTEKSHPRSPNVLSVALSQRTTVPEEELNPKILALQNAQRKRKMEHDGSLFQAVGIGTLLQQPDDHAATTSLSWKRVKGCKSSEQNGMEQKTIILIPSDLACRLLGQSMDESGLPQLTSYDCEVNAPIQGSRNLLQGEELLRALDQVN

CC(C)(C)c1ccc(O)cc1
not listed: [16] | [17] | [18] | [19] | [20]
inactive: all other assays above

Cc1cccc(N)c1
not listed: [2] | [19] | [20]
inactive: all other assays above

CC(Cc1ccc(OCC(=O)O)cc1)NCC(O)c1csc(C(F)(F)F)n1 (stereo not drawn)
not listed: [1]
inactive: all other assays above

ClC1=C(Cl)C2(Cl)C3C(Cl)C(Cl)CC3C1(Cl)C2(Cl)Cl (stereo not drawn)
active: [16] 4.39 µM | [1] 82.1 µM | [2] 18.4 µM | [5] 12.5 µM | [19] 26.2 µM | [20] 10.4 µM | [9] 50 µM | [12] 4.98 µM | [13] 31.7 µM | [14] 23.5 µM
inactive: [3] | [4] | [17] | [6] | [7] | [8] | [10] | [11] | [18] | [15]

CCOP(=S)(Oc1ccc([N+](=O)[O-])cc1)c1ccccc1 (stereo not drawn)
active: [16] 4.84 µM | [2] 21.4 µM | [5] 12.7 µM | [8] 65.7 µM
not listed: [7] | [11] | [17]
inactive: all other assays above

OCC1CO1 (stereo not drawn)
inactive: all assays above

CCCCCCCc1ccc(O)cc1
inactive: all assays above

CC(C)(C)OOC(C)(C)C
inactive: all assays above

O=[N+]([O-])c1ccccc1
not listed: [2] | [19] | [20]
inactive: all other assays above

O=C(O)C(Cl)Cl
inactive: all assays above

c1ccc(OP(Oc2ccccc2)Oc2ccccc2)cc1
inactive: all assays above

CCNc1nc(Cl)nc(NC(C)(C)C)n1
active: [16] 2.11 µM | [5] 28.7 µM | [19] 11 µM | [14] 13.1 µM
inactive: all other assays above

O=P1(N(CCCl)CCCl)NCCCO1 (stereo not drawn)
not listed: [12]
inactive: all other assays above

Nc1ccc(Cl)cc1
inactive: all assays above

CCOP(=S)(OCC)SCSCC
active: [16] 13.9 µM
inactive: all other assays above

O=C(O)C1C(C(=O)O)C2(Cl)C(Cl)=C(Cl)C1(Cl)C2(Cl)Cl (stereo not drawn)
active: [7] 50 µM
not listed: [12]
inactive: all other assays above
